Source: PubChem BioAssay
Most compounds without a hit are left out; they make up all but 2.3% or so of the library.
FUS yeast rescue – rescues growth of FUS-expressing yeast. 390,000 tested, 0.24% active. S. cerevisiae FUS-expressing, growth rescue, OD600, 24 h. Potency, µM (titrated, usually from 76.6 µM), most hits filed as activators;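 also: potency is read from the fitted curve at half-maximal effect; plate controls were DMSO vehicle for no effect and reference control for full effect; nearly all actives have a fitted effect of over 55% in size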
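Compound concentration series was pinned onto galactose-induced FUS-expressing yeast seeded at OD 0.005. Plates sat 24hr at 30C; absorbance at 600 nm gave growth. DMSO served as background control.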
TRPV1 potentiator – human TRPV1 potentiation | Q8NER1 | TRPV1-expressing cells, Fluo-8 calcium influx, capsaicin EC20 potentiation | potentiation, % at 8.33 µM | 320,000 tested, 0.02% active | AID 540277; in the data active = potentiation above about 80%; inconclusive = between about 30% and that limit; also: 0% is about no effect
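Cells expressing TRPV1 were dye-loaded with Fluo-8 and read kinetically: 10 s baseline, 3 min after compound (agonist portion), then 2 min after EC20 capsaicin (allosteric enhancer portion). Calcium-bound dye fluorescence at 480/520 nm.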
Giardia kill – Giardia lamblia killing. Giardia lamblia trophozoite viability. activity change, % at 7.66 µM, hits read low. 340,000 tested, 0.15% active; in the data active = activity change below about -80%; inconclusive = between about -30% and that limit;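 also: parasites exposed to compound for two days anaerobically before the ATP read; % is scaled to controls: 0 for no effect and ±100 for the full control effect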
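Anaerobic 48 hrs incubation at 37 deg C of 100 trophozoites/well with test compounds; ATPLite 1-Step luminescence, 15-30 min RT, reports cellular ATP as viability.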
ELG1 repair inh – ELG1-dependent DNA repair inhibition | HEK293T ELG1-luciferase reporter, luminescence, 16 h; DNA damage induced by 5-fluorouridine | Potency, µM (series often up to 46.1 µM), for inactives: at the top dose activity change, negative = inhibition, most hits filed as inhibitors | 330,000 tested, 2.3% active | AID 504467; also: potency is read from the fitted curve at half-maximal effect; % is scaled to controls: 0 for no effect and ±100 for the full control effect; nearly all actives have a fitted effect of over 55% in size
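Luminescence from the luciferase reporter, measured 30 min after ONE-Glo reagent at room temperature, was the read-out. Beforehand, 2,000 cells per well were exposed for 16 hr at 37 °C to 5-fluorouridine together with compound or vehicle.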
TRPV1 ag – agonists of human vanilloid receptor 1 (TRPV1) | Q8NER1 | TRPV1-expressing cells, Fluo-8 calcium influx, agonist mode | activation, % at 8.33 µM | 320,000 tested, 0.19% active; in the data active = activation above about 80%; inconclusive = between about 30% and that limit; also: 0% is about no effect
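Fluo-8 calcium influx in TRPV1-expressing cells, kinetic read (ex 480/em 520 nm). Compound added and read 3 min for agonist activity, followed by capsaicin at EC20 final and 2 min further read for enhancement.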
ELG1 FLuc counter – luciferase inhibition in cell-free luciferin readout for ELG1 hits; 350 tested, 3% active; Potency, µM (series often up to 46.1 µM), for the others: at the highest dose activity change, negative = inhibition, hits mostly inhibitors; shares compounds with ELG1 repair inh; cell-free firefly luciferase luminescence counter-screen, ViewLux; also: potency is read from the fitted curve at half-maximal effect; % is scaled to controls: 0 for no effect and ±100 for the full control effect
ELG1-Luc inh – inhibits ELG1-dependent DNA repair in HEK293T cells, confirmed. AID 624248. 670 tested, 68% active. shares compounds with ELG1 repair inh. Potency, µM (titrated, usually from 46.1 µM), for the others: top-dose activity change, negative = inhibition, hits mostly inhibitors. HEK293T ELG1-luciferase levels, luminescence; cells co-treated with 5-fluorouridine; also: potency is read from the fitted curve at half-maximal effect; % is scaled to controls: 0 for no effect and ±100 for the full control effect; nearly all actives have a fitted effect of over 55% in size
ELG1 MMS Luc – inhibits ELG1-dependent repair under MMS stimulation in HEK293T cells; Potency, µM (titrated, usually from 46.1 µM), without a hit: at the highest dose activity change, negative = inhibition, actives largely listed as inhibitors; 670 tested, 53% active; AID 624249; shares compounds with ELG1 repair inh; HEK293T luciferase-tagged ELG1 level, MMS stimulated; also: potency is read from the fitted curve at half-maximal effect; % is scaled to controls: 0 for no effect and ±100 for the full control effect; nearly all actives have a fitted effect of over 60% in size
ELG1 5FU viab – confirmation of ELG1 repair inhibitors: viability with 5FU; Potency, µM (titrated, usually from 46.1 µM), inactives show at the top dose activity change, negative = viability loss, usual class: cytotoxic; shares compounds with ELG1 repair inh; 670 tested, under 10 active; cell viability with 5-FU, ELG1-dependent repair;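 also: ELG1-luc HEK293T cells cotreated with 5-fluorouridine at 10 µM final; potency is read from the fitted curve at half-maximal effect; viability measured 16 h after compound addition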
ELG1 MMS cell – confirmation of ELG1 repair inhibitors: viability with MMS. shares compounds with ELG1 repair inh. Cell viability with MMS, ELG1-dependent DNA repair. Potency, µM (highest dose often 46.1 µM), for inactives: top-dose activity change, negative = viability loss, usual class: cytotoxic. 670 tested, 33% active. AID 624251;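 also: ELG1-luc HEK293T cells co-treated with 10 µM MMS; potency is read from the fitted curve at half-maximal effect; viability read 16 h after compound addition; % is scaled to controls: 0 for no effect and ±100 for the full control effect; nearly all actives have a fitted effect of over 60% in size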
Cell viab unstim – affects unstimulated cell viability, ELG1 hit counter-screen | shares compounds with ELG1 repair inh | 900 tested, 8% active | Potency, µM (series often up to 45.9 µM), inactives show at the highest dose activity change, negative = loss of viability, actives largely listed as cytotoxic | cell viability counter-screen, unstimulated, luminescence;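 also: potency is read from the fitted curve at half-maximal effect; compound exposure lasted 16 hours before reading; % is scaled to controls: 0 for no effect and ±100 for the full control effect; nearly all actives have a fitted effect of over 55% in size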
FLuc enzyme – firefly luciferase inhibition counter-screen; 350 tested, 10% active; Potency, µM (series often up to 57.5 µM), without a hit: top-dose activity, negative = inhibition, actives largely listed as inhibitors; AID 624253; purified firefly luciferase, luminescence counter-screen; shares compounds with ELG1 repair inh; also: potency is read from the fitted curve at half-maximal effect; % is scaled to controls: 0 for no effect and ±100 for the full control effect
* = called active by the depositor. Unless noted, calls follow the shape of the dose curve; as a rule, active = well fitted curve in the direction sought with a large enough effect; inconclusive = small, poorly fitted or top-dose-only effect, or another doubt; inactive = no such curve, though single readings can be large; an effect the other way counts as inactive or inconclusive.

O=C(Nc1cccc(/C=C/c2ccccn2)c1)c1ccc(-n2cncn2)cc1 was read as FUS yeast rescue inactive, Giardia kill -10, ELG1 repair inh 3.3µM*, ELG1-Luc inh 13µM*, ELG1 MMS Luc inconclusive, ELG1 5FU viab -9%, ELG1 MMS cell inconclusive and Cell viab unstim inconclusive.
For COc1cc(C)c(CN2CCN(CC(=O)Nc3ccccc3C(=O)NC3CC3)CC2)cc1OC the results were FUS yeast rescue inactive, TRPV1 potentiator -2, Giardia kill 17, ELG1 repair inh 3.7µM*, TRPV1 ag 2, ELG1-Luc inh 4µM*, ELG1 MMS Luc 28µM*, ELG1 5FU viab inconclusive, ELG1 MMS cell -18% and Cell viab unstim 3%.
Cc1c(C(=O)NCc2ccco2)oc2ccc(S(=O)(=O)N3CCC4(CC3)OCCO4)cc12 was read as FUS yeast rescue inactive, TRPV1 potentiator 1, Giardia kill 10, ELG1 repair inh 3.3µM*, TRPV1 ag 7, ELG1 FLuc counter 63%, ELG1-Luc inh 4.5µM*, ELG1 MMS Luc -12%, ELG1 5FU viab inconclusive, ELG1 MMS cell -11%, Cell viab unstim inconclusive and FLuc enzyme 0%.
CCN(CCO)CC1CCCC2CCCCC21 (stereo not drawn) was read as FUS yeast rescue inactive.
Screening Cc1ccc(Cn2ccc(NC(=O)c3cc(-c4ccc(Cl)c(Cl)c4)on3)n2)cc1 returned FUS yeast rescue inactive.
Screening CC(=O)CSc1nsc(SCC(C)=O)c1C#N returned FUS yeast rescue inactive, TRPV1 potentiator 10, Giardia kill 6, ELG1 repair inh -3% and TRPV1 ag -4.
CCOc1ccc(Sc2cc(C(=O)NCCCOC)c3ccccc3n2)cc1 was read as FUS yeast rescue inactive.
Screening O=C(COc1ccccc1F)Nc1ccc(-c2nc3ccccc3s2)cc1 returned FUS yeast rescue inactive, TRPV1 potentiator 1, TRPV1 ag 1, ELG1 FLuc counter 69%, Cell viab unstim -16% and FLuc enzyme inconclusive.
`O=C(Nc1ccc(F)cc1)C1CCN(c2ncnc3c2nc2n3CCCCC2)CC1` gave FUS yeast rescue inactive, TRPV1 potentiator -5, Giardia kill -30, ELG1 repair inh inconclusive and TRPV1 ag inconclusive.
`O=C(NCCc1ccc(Cl)cc1)Nc1ccc(Cl)cc1` gave FUS yeast rescue inactive, TRPV1 potentiator -22, Giardia kill -7, ELG1 repair inh inconclusive and TRPV1 ag inconclusive.
`COc1cc(NC(=O)CSc2nc(C)cc(=O)[nH]2)cc(OC)c1` gave FUS yeast rescue inactive.
Screening Cc1ccc(S(=O)(=O)Nc2cc3c4c(c2)CCN4C(=O)CC3)cc1 returned FUS yeast rescue inactive, TRPV1 potentiator -1, Giardia kill -8, ELG1 repair inh inconclusive, TRPV1 ag 1, ELG1 FLuc counter 34%, Cell viab unstim 0% and FLuc enzyme 2%.
Screening COc1cccc(NC(=O)CSc2nnc(-c3ccc(C)cc3)o2)c1 returned FUS yeast rescue inactive, TRPV1 potentiator -23, Giardia kill -20, ELG1 repair inh inconclusive, TRPV1 ag inconclusive and Cell viab unstim 1%.
For COc1ccccc1NC(=O)Cn1cnc2sc(C(=O)Nc3ccc(OC)c(OC)c3)c(C)c2c1=O the results were FUS yeast rescue inactive, TRPV1 potentiator 3, Giardia kill -4, ELG1 repair inh -9% and TRPV1 ag -1.
COc1ccccc1CNC(=O)c1ccccc1C(=O)NC(CC(C)C)C(=O)NCc1ccccc1OC (stereo not drawn) was read as FUS yeast rescue inactive, TRPV1 potentiator -3, Giardia kill 34, ELG1 repair inh 21µM* and TRPV1 ag 2.
`O=C(CSc1nnc(-c2ccc(F)cc2)o1)Nc1ccc(S(=O)(=O)N2CCCCCC2)cc1` gave FUS yeast rescue inactive, TRPV1 potentiator 3, Giardia kill -8, ELG1 repair inh -3%, TRPV1 ag 4, ELG1 FLuc counter -5%, Cell viab unstim inconclusive and FLuc enzyme -7%.
Screening CCN(Cc1ccccc1)Cc1c(O)ccc2c(=O)c(-c3ccccc3OC)c(C(F)(F)F)oc12 returned FUS yeast rescue inactive.
Screening Cc1ccc2nc(-c3ccc(C)o3)c(Nc3ccc(Cl)cc3)n2c1 returned Giardia kill -7.
O=C(Nc1nonc1NC(=O)c1cccs1)c1cccs1 was read as FUS yeast rescue inactive, TRPV1 potentiator inconclusive, Giardia kill 23, ELG1 repair inh 4.1µM*, TRPV1 ag 3, ELG1-Luc inh inconclusive, ELG1 MMS Luc 4.4µM*, ELG1 5FU viab -5%, ELG1 MMS cell 5µM* and Cell viab unstim inconclusive.
COc1ccc(-c2cc(C(F)(F)F)n3ncc(C(=O)NCC4CCCO4)c3n2)cc1OC (stereo not drawn) was read as FUS yeast rescue inactive, TRPV1 potentiator -23, Giardia kill -6, ELG1 repair inh 0.58µM*, TRPV1 ag 8, ELG1 FLuc counter 10%, ELG1-Luc inh 0.89µM*, ELG1 MMS Luc 13%, ELG1 5FU viab inconclusive, ELG1 MMS cell -3%, Cell viab unstim -3% and FLuc enzyme 2%.
`O=C(C1CCN(S(=O)(=O)c2cccnc2)CC1)N1CCN(c2ccccc2Cl)CC1` gave FUS yeast rescue inactive, TRPV1 potentiator -6, Giardia kill 11 and TRPV1 ag 3.
